Laboratory results reported in PubChem BioAssay (EPA / NIEHS).
Active and inactive are the calls of the source. How the source made its calls: active means hit-call score of the fitted dose curve at least 0.9, where 1 is the maximum; inactive means score below 0.9.

How the values were obtained:
Conditions in all cases: mRNA level, 48 h; actives raise or lower the signal
[1] = read-out: Potassium channel subfamily K member 1 (KCNK1), KCNK1 (gene 3775); experiment: LTEA_HepaRG_KCNK1: Life Technologies and Expression Analysis (LTEA) Assay for Potassium channel subfamily K member 1 (KCNK1) using HepaRG (AID 2283511)
Summary of the method: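 Differentiated HepaRG cells, 48 h exposure in serum-free induction medium with 0.5% DMSO; 8 concentrations, half-log from 100 uM, duplicate. KCNK1 mRNA by qRT-PCR, normalized to ACTB, GAPDH, POLR2A; bidirectional fit vs DMSO.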

[2] = read-out: JUN Transcription Factor, JUN (gene 3725); experiment: LTEA_HepaRG_JUN: Life Technologies and Expression Analysis (LTEA) Assay for JUN Transcription Factor using HepaRG (AID 2283513)
Summary of the method: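 Cells plated 48 h, medium switched to serum-free induction medium, then dosed 48 h (100 uM top, half-log dilutions, 0.5% DMSO). RNA isolated; JUN measured by qRT-PCR against three housekeeping genes; gain or loss fitted relative to DMSO.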

[3] = read-out: Lipase C (LIPC), LIPC (gene 3990); experiment: LTEA_HepaRG_LIPC: Life Technologies and Expression Analysis (LTEA) Assay for Lipase C (LIPC) using HepaRG (AID 2283514)
Summary of the method: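 HepaRG cells, 48 h after plating, treated in duplicate for 48 h in serum-free induction medium over 8 half-log concentrations from 100 uM, 0.5% DMSO. LIPC mRNA by TaqMan qRT-PCR normalized to ACTB/GAPDH/POLR2A; bidirectional fit versus DMSO.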

[4] = read-out: Lipoprotein lipase (LPL), LPL (gene 4023); experiment: LTEA_HepaRG_LPL: Life Technologies and Expression Analysis (LTEA) Assay for Lipoprotein lipase (LPL) using HepaRG (AID 2283515)
Summary of the method: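 Differentiated HepaRG cells, plated 48 h, then exposed 48 h in serum-free induction medium to 8 concentrations (top 100 uM, half-log steps) in 0.5% DMSO, duplicate. LPL mRNA measured by qRT-PCR, normalized to ACTB, GAPDH and POLR2A.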

[5] = read-out: MicroRNA 122 (MIR122), gene 406906; experiment: LTEA_HepaRG_MIR122: Life Technologies and Expression Analysis (LTEA) Assay for MicroRNA 122 (MIR122) using HepaRG (AID 2283516); further: the transcript read is the microRNA miR-122
Summary of the method: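 HepaRG plated 48 h, switched to serum-free induction medium, then treated in duplicate for 48 h (100 uM top, half-log steps, 0.5% DMSO vehicle). RNA isolated, qRT-PCR performed, concentration-response fitted both directions relative to DMSO.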

[6] = read-out: matrix metalloproteinase-10 (MMP10), MMP10 (gene 4319); experiment: LTEA_HepaRG_MMP10: Life Technologies and Expression Analysis (LTEA) Assay for matrix metalloproteinase-10 (MMP10) using HepaRG (AID 2283517)
Summary of the method: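 Differentiated HepaRG cells in serum-free induction medium exposed 48 h in duplicate to 8-point half-log series up to 100 uM in 0.5% DMSO. mRNA quantified by qRT-PCR, normalised to ACTB, GAPDH, POLR2A; bidirectional fit versus DMSO.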

[7] = read-out: MYC, MYC (gene 4609); experiment: LTEA_HepaRG_MYC: Life Technologies and Expression Analysis (LTEA) Assay for MYC using HepaRG (AID 2283518)
Summary of the method: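 qRT-PCR read-out of MYC transcript (Fluidigm TaqMan, housekeeping-normalized) after 48 h chemical exposure of HepaRG cells; eight concentrations, top 100 uM, half-log steps. Bidirectional curve fitting against 0.5% DMSO vehicle baseline.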

[8] = read-out: matrix metalloproteinase-3 (MMP3), MMP3 (gene 4314); experiment: LTEA_HepaRG_MMP3: Life Technologies and Expression Analysis (LTEA) Assay for matrix metalloproteinase-3 (MMP3) using HepaRG (AID 2283519)
Summary of the method: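 HepaRG cells (~100,000/well) in serum-free induction medium were dosed in duplicate for 48 h with an 8-point half-log series from 100 uM, 0.5% DMSO. MMP3 mRNA was quantified by Fluidigm TaqMan qRT-PCR, normalized to three housekeeping genes.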

[9] = read-out: Paternally Expressed 10 (PEG10), PEG10 (gene 23089); experiment: LTEA_HepaRG_PEG10: Life Technologies and Expression Analysis (LTEA) Assay for Paternally Expressed 10 (PEG10) using HepaRG (AID 2283520)
Summary of the method: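 HepaRG, 48 h post-plating → serum-free induction medium → 48 h chemical exposure (duplicate, 8-pt, max 100 uM, half-log, 0.5% DMSO) → lysis in RLT → TaqMan qRT-PCR for PEG10, ACTB/GAPDH/POLR2A normalisation.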

[10] = read-out: Protein phosphatase 2A (PPP2R4), PTPA (gene 5524); experiment: LTEA_HepaRG_PPP2R4: Life Technologies and Expression Analysis (LTEA) Assay for Protein phosphatase 2A (PPP2R4) using HepaRG (AID 2283522)
Summary of the method: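 Readout is PPP2R4 transcript level by microfluidic qRT-PCR after 48 h chemical treatment of human HepaRG liver cells. Concentrations spanned 100 uM downward in half-log steps; gain or loss of signal was fitted relative to DMSO.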

[11] = read-out: Phosphatase and tensin (PTEN), PTEN (gene 5728); experiment: LTEA_HepaRG_PTEN: Life Technologies and Expression Analysis (LTEA) Assay for Phosphatase and tensin (PTEN) using HepaRG (AID 2283523)
Summary of the method: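 HepaRG cells, 48 h after plating, exposed in duplicate for 48 h in serum-free induction medium to 8 half-log concentrations up to 100 uM (0.5% DMSO). PTEN mRNA by qRT-PCR, normalized to ACTB, GAPDH, POLR2A; bidirectional fit versus DMSO.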

[12] = read-out: solute carrier (SLC22A1), SLC22A1 (gene 6580); experiment: LTEA_HepaRG_SLC22A1: Life Technologies and Expression Analysis (LTEA) Assay for solute carrier (SLC22A1) using HepaRG (AID 2283524)
Summary of the method: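 Differentiated human HepaRG cells in serum-free induction medium, exposed 48 h in duplicate to 8-point half-log series from 100 µM top in 0.5% DMSO. SLC22A1 mRNA by TaqMan qRT-PCR normalized to ACTB, GAPDH, POLR2A; bidirectional fit versus DMSO.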

[13] = read-out: Pyruvate Dehydrogenase Kinase 4 (PDK4), PDK4 (gene 5166); experiment: LTEA_HepaRG_PDK4: Life Technologies and Expression Analysis (LTEA) Assay for Pyruvate Dehydrogenase Kinase 4 (PDK4) using HepaRG (AID 2283525)
Summary of the method: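 HepaRG cells plated 48 h, then switched to serum-free induction medium and exposed in duplicate for 48 h to 8 half-log concentrations from 100 uM in 0.5% DMSO. PDK4 mRNA measured by qRT-PCR, normalized to ACTB, GAPDH and POLR2A; bidirectional fit versus DMSO.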

[14] = read-out: NAD(P)H dehydrogenase [quinone] 1 (NQO1), NQO1 (gene 1728); experiment: LTEA_HepaRG_NQO1: Life Technologies and Expression Analysis (LTEA) Assay for NAD(P)H dehydrogenase [quinone] 1 (NQO1) using HepaRG (AID 2283526)
Summary of the method: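 HepaRG, 48 h post-plating → serum-free induction medium → test chemical 48 h (duplicate, 100 uM top, half-log x8, 0.5% DMSO) → RNA isolation → qRT-PCR, ACTB/GAPDH/POLR2A normalization; bidirectional curve fit vs DMSO baseline.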

[15] = read-out: succinate dehydrogenase complex iron sulfur subunit B (SDHB), SDHB (gene 6390); experiment: LTEA_HepaRG_SDHB: Life Technologies and Expression Analysis (LTEA) Assay for succinate dehydrogenase complex iron sulfur subunit B (SDHB) using HepaRG (AID 2283528)
Summary of the method: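 SDHB transcript level read by TaqMan qRT-PCR, housekeeping-normalised (ACTB, GAPDH, POLR2A), after 48 h chemical treatment of plated HepaRG cells; eight concentrations top 100 uM, half-log steps, 0.5% DMSO, duplicates; fitted both directions against DMSO.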

[16] = read-out: Signal transducer and activator of transcription 3 (Homo sapiens) (UniProt P40763); experiment: LTEA_HepaRG_STAT3: Life Technologies and Expression Analysis (LTEA) Assay for Signal transducer and activator of transcription (STAT3) using HepaRG (AID 2283529)
Summary of the method: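 Differentiated HepaRG cells, serum-free induction medium, dosed 48 h in duplicate, 8 half-log concentrations from 100 uM in 0.5% DMSO. STAT3 mRNA by qRT-PCR, normalised to ACTB, GAPDH, POLR2A; bidirectional fit versus DMSO.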

[17] = read-out: solute carrier (SLCO1B1), SLCO1B1 (gene 10599); experiment: LTEA_HepaRG_SLCO1B1: Life Technologies and Expression Analysis (LTEA) Assay for solute carrier (SLCO1B1) using HepaRG (AID 2283530)
Summary of the method: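 SLCO1B1 transcript read by qRT-PCR (Fluidigm arrays), normalized to three housekeeping genes, after 48 h chemical exposure of HepaRG cells; bidirectional concentration-response fitting versus 0.5% DMSO baseline. Eight-point half-log series, maximum 100 uM.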

[18] = read-out: Nuclear factor NF-kappa-B p105 subunit (Homo sapiens) (UniProt P19838); experiment: LTEA_HepaRG_NFKB1: Life Technologies and Expression Analysis (LTEA) Assay for Nuclear Factor Kappa B Subunit 1 (NFKB1) using HepaRG (AID 2283521)
Summary of the method: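 NFKB1 transcript was measured by TaqMan qRT-PCR on Fluidigm arrays, normalised to three housekeeping genes and fitted in both directions against 0.5% DMSO. HepaRG cells were dosed in duplicate for 48 h in serum-free induction medium, eight half-log steps from 100 uM.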

[19] = read-out: Nuclear factor erythroid 2-related factor 2 (Homo sapiens) (UniProt Q16236); experiment: LTEA_HepaRG_NFE2L2: Life Technologies and Expression Analysis (LTEA) Assay for Nuclear factor erythroid 2-related factor 2 (NFE2L2) Transcription Factor using HepaRG (AID 2283527)
Summary of the method: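 Differentiated human HepaRG cells, serum-free induction medium, exposed 48 h in duplicate to eight half-log concentrations up to 100 uM in 0.5% DMSO. NFE2L2 mRNA by Fluidigm TaqMan qRT-PCR, normalised to ACTB, GAPDH, POLR2A; bidirectional change versus DMSO.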

Measured: AC50

Sequence of Signal transducer and activator of transcription 3 (Homo sapiens) (P40763 whole entry, looked up): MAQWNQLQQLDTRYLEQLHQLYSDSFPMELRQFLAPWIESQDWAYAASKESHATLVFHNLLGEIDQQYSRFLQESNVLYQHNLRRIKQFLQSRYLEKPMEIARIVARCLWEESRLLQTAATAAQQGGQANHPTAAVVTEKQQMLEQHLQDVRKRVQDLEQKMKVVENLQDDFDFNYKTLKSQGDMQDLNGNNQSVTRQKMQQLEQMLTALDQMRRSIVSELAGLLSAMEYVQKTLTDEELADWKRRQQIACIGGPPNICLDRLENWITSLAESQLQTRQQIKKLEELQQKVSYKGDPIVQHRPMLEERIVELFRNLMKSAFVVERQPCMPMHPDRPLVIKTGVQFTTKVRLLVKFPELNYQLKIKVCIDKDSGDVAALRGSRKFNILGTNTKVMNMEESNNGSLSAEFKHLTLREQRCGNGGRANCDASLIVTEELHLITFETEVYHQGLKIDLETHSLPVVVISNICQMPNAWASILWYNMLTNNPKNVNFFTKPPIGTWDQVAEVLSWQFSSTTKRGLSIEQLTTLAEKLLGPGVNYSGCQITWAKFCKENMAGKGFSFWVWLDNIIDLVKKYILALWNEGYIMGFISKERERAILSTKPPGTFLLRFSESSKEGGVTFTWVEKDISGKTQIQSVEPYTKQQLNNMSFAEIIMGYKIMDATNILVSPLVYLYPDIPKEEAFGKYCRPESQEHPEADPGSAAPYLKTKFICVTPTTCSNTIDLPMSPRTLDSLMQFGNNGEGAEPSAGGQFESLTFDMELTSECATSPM
Sequence of Nuclear factor NF-kappa-B p105 subunit (Homo sapiens) (P19838 whole entry, looked up): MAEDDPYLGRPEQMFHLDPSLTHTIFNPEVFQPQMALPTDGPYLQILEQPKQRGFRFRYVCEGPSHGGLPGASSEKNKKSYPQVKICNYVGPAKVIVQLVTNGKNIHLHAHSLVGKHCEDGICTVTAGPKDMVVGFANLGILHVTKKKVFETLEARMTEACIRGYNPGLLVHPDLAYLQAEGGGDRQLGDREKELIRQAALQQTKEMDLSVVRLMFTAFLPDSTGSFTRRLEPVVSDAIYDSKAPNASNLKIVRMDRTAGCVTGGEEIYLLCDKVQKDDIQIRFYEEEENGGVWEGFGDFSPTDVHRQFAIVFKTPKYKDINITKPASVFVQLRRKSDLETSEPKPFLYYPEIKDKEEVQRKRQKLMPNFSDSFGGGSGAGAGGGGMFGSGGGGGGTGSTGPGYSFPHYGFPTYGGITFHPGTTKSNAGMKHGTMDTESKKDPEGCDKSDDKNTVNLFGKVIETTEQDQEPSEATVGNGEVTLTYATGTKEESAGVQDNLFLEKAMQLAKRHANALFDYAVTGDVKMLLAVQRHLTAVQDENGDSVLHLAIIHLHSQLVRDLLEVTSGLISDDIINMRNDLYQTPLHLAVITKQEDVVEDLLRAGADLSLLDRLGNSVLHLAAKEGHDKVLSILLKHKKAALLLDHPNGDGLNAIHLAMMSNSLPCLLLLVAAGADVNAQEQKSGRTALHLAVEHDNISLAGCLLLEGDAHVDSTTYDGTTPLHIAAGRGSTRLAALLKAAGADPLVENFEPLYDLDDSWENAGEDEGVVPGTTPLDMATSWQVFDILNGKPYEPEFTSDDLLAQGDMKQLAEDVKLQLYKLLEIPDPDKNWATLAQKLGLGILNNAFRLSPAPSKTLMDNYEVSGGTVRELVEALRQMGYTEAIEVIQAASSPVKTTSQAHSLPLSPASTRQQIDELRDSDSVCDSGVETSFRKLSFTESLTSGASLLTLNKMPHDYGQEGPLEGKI
Sequence of Nuclear factor erythroid 2-related factor 2 (Homo sapiens) (Q16236 whole entry, looked up): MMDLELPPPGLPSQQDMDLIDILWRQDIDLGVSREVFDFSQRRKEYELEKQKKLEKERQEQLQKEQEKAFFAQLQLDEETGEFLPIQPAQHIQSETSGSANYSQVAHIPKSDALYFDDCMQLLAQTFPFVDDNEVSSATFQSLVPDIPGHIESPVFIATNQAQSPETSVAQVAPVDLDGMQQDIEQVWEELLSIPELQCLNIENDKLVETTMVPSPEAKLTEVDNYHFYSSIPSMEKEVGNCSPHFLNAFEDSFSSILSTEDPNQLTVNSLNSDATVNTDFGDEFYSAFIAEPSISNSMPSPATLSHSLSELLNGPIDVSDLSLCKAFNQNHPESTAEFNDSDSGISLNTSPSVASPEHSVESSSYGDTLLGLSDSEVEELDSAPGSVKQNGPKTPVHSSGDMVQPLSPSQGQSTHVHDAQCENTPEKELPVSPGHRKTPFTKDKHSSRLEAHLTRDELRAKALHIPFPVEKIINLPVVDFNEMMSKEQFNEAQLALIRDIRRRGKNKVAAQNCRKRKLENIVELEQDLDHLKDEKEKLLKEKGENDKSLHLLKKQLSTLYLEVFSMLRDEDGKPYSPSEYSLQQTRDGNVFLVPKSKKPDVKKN

CCOc1ccc2c(c1)C(C)=CC(C)(C)N2
active: [4] 50 µM | [9] 31.8 µM | [10] 50 µM
not listed: [18] | [19]
inactive: all other assays above

Nc1nc(N)c2nc(CNc3ccc(C(=O)N[C@@H](CCC(=O)O)C(=O)O)cc3)cnc2n1
active: [13] 96.7 nM
not listed: [7]
inactive: all other assays above

CC(C)c1ccc(C(=O)N=C(N)N)cc1S(C)(=O)=O
inactive: [9] | [15] | [16] | [17]
active: [1] 377 nM | [2] 395 nM | [3] 607 nM | [4] 0.31 µM | [5] 334 nM | [6] 67.9 µM | [8] 1.4 µM | [18] 291 nM | [10] 0.532 µM | [12] 350 nM | [13] 362 nM | [14] 959 nM

Cc1ccc(N(C)C)cc1
not listed: [7] | [11]
inactive: all other assays above

Cc1c(C(=O)O)c(O)cc2c1C(=O)c1c(O)c([C@@H]3O[C@H](CO)[C@@H](O)[C@H](O)[C@H]3O)c(O)c(O)c1C2=O
not listed: [11] | [18]
inactive: all other assays above

Cc1ccccc1Cl
not listed: [7] | [18] | [19]
inactive: all other assays above

CCCCCCOCCO
active: [16] 9.92 µM
not listed: [7] | [11]
inactive: all other assays above
